Assay outcomes as filed in PubChem BioAssay.
In the library only some 21% were active in any assay of this set; here they are far more common.
Pf growth 48h: P. falciparum growth inhibition at 48 hours (one generation); 310,000 compounds, 5.9% hits; P. falciparum luciferase growth in erythrocytes, 48 h; Potency, µM (doses to about 28.7 µM), inactives show top-dose activity change, negative = inhibition, hits mostly inhibitors; note: potency is the fitted concentration of half-maximal effect; % is set by controls: 0 for no effect and ±100 for the full control effect
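Firefly luciferase activity from engineered P. falciparum reports growth; inhibitors lower the luminescent signal. Cultures contained 2% hematocrit erythrocytes at 0.1% final parasitemia.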
Shiga toxin inh: Shiga toxin inhibition; 290,000 compounds, 9.2% hits; inhibition, % at 38.7 µM; Vero cells, Shiga toxin protein synthesis inhibition reporter; in the data active = inhibition mostly above about 28%, no sharp cut-off; inactive = mostly below about 43%; note: 0% is about no effect
SARS PLpro yeast: SARS-CoV PLP inhibition in yeast | S. cerevisiae expressing SARS-CoV PLpro, growth rescue | Potency, µM (highest dose often 32.9 µM), for inactives: top-dose activity, positive = growth rescue, hits mostly activators | 330,000 compounds, 0.19% hits; calls by dose curve; note: potency is the fitted concentration of half-maximal effect; 0% is about no effect; nearly all actives have a fitted effect of over 55% in size
Pf growth 96h: inhibits malaria parasite growth, 96 h; P. falciparum luciferase reporter growth, 96 h; Potency, µM (titrated, usually from 28.7 µM), inactives show at the highest dose activity change, negative = inhibition, most hits filed as inhibitors; 320,000 compounds, 6.9% hits; AID 504834; note: potency is the fitted concentration of half-maximal effect; % is set by controls: 0 for no effect and ±100 for the full control effect
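Parasite growth measured via integrated firefly luciferase reporter in P. falciparum. Infected erythrocytes at 2% hematocrit, 0.05% parasitemia final were treated 96 hours at 37 C under 5% CO2, and luminescence was read.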
CHX counter: counter-screen hit for Shiga toxin inhibitors, cycloheximide. 300,000 compounds, 12% hits. cell reporter, cycloheximide protein synthesis inhibition counterscreen. max response, %; in the data active = max response mostly above about 13%, no sharp cut-off; inactive = mostly below about 14%; note: read at 38.3 µM for the half of the compounds with a filed dose; 0% is about no effect
NS1 function inh: blocks influenza NS1 protein function; Potency, µM (highest dose often 46.1 µM), without a hit: at the highest dose activity, positive = more growth; 270,000 compounds, 0.4% hits; AID 2326; calls by dose curve; note: potency is the fitted concentration of half-maximal effect; actives are rising curves; nearly all actives have a fitted effect of over 50% in size
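Recovery from NS1-induced slow growth read by OD600 in budding yeast switched to galactose assay medium (pH 6.0, -URA) at 1:100 dilution. Compound 23 nl per well; the matching strain lacking NS1 serves as control.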
Starred values were filed as active, the others as inactive; ? = inconclusive; / = no result given; + = active, no number; [ ] = another dose, or the depositor's remark. Unless noted, calls come from the whole dose curve; as a rule, active = well fitted inhibition curve with a large enough effect; inconclusive = small, poorly fitted or top-dose-only effect, or another doubt; inactive = no such curve, though single readings can be large or run the other way.

SMILES | Pf growth 48h | Shiga toxin inh | SARS PLpro yeast | Pf growth 96h | CHX counter | NS1 function inh
COCc1nc2ccccc2n1Cc1c(F)cccc1Cl | ? | -16.0 | 0.4% | ? | -1.1 | 3.0%
O=C(OCC(=O)N1CCc2ccccc21)c1cccnc1 | -9.9% | 45.1* | -8.8% | / | 33.1* | -4.9%
COC(=O)c1cc2occc2n1Cc1nc(-c2ccccc2Cl)oc1C | -18.6% | -17.0 | -4.0% | 11.7µM* | -4.3 | 5.9%
O=C(CN1C2CCC1CC(O)(c1cccnc1)C2)Nc1ccc2c(c1)OCO2 (centres undefined) | 12.3% | -15.6 | -1.6% | 8.28µM* | -2.3 | 3.9%
O=C(O)CCCn1ccc2cc(S(=O)(=O)N3CCCC3)ccc21 | 2.6% | -5.1 | -1.5% | 13.1µM* | -1.4 | 7.4%
COc1ccc(-c2ccc(OC)c(C3C4C=CCC(C)C4C(=O)N3Cc3ccccc3)c2)cc1 (centres undefined) | / | -8.9 | / | / | 10.0 | /
O=C(NCCC1CCCCN1S(=O)(=O)c1ccccc1)C(=O)NC1CCCC1 (centres undefined) | 0.0% | / | -0.8% | ? | / | /
O=C(/C=C/c1cccnc1)c1cc(F)ccc1O | -2.3% | -6.1 | 0.2% | ? | -3.0 | 0.5%
O=C(Nc1ccc(OCC(F)(F)C(F)F)c(C(F)(F)F)c1)c1ccccc1O | 2.08µM* | 52.1* | -38.3% | 3.7µM* | 20.7* | -48.2%
Cn1c(=S)c2[nH]c(SCCN3C(=O)c4ccccc4C3=O)nc2n(C)c1=O | / | / | / | / | / | -0.3%
COc1cccc(NC(=O)CCN2C(=O)C3CC=CCC3C2=O)c1 (centres undefined) | 105.9% | 73.3* | 3.6% | ? | 49.2* | -3.1%
CC[C@]1(c2ccccc2C)ON(c2ccccc2C(F)(F)F)C1=O | 2.62µM* | / | -7.0% | ? | / | /
O=C(Nc1ccccc1)N1CCCN(c2c(Cl)cncc2Cl)CC1 | ? | -14.6 | -2.3% | ? | -0.7 | -3.8%
CCN1CCN(c2ccc(NC(=O)c3cccnc3)cc2Cl)CC1 | 30.7% | 16.2 | 5.7% | / | 10.8* | -7.9%
O=C(/C(C=Nc1ccc(Br)cc1)=C(/O)c1ccco1)C(F)(F)F | 227.5% | + | 4.6% | 2.94µM* | 41.7* | -35.3%
COc1ccc(N(CC(=O)NCCc2ccccc2)C(=O)c2csnn2)cc1 | ? | 17.7 | 7.5% | ? | 11.5 | 3.3%
O=[N+]([O-])c1cc(-c2cnc3ccccc3n2)ccc1Oc1ccc(Br)cc1 | 31.6% | 110.6* | 5.1% | 62.4% | 29.2* | ?
S=c1[nH]nc(-c2ccc(Cl)cc2)n1CCCN1CCOCC1 | 4.2% | -4.1 | -1.9% | -9.1% | -5.2 | /
COc1ccc(-c2cc(C#N)nc(N3CCNCC3)n2)cc1 | / | -12.2 | -7.8% | 2.62µM* | -0.6 | 3.6%
COC(=O)C1=C(c2ccc(F)cc2OCc2ccccc2)C[C@@H]2CC[C@H]1N2C(=O)NCCCOC(C)C | 9.28µM* | / | -2.3% | ? | / | /
COc1cc(NC(=O)c2cc(Cl)ccc2Cl)ccc1-c1cc2ccccc2oc1=O | ? | -2.5 | 2.6% | 11.7µM* | -3.3 | -6.1%
O=C(Nc1cccc(S(=O)(=O)NC2=NCCC2)c1)c1ccc(C(F)(F)F)cc1 | / | / | -5.8% | / | / | /
CC1CCC(NC(=O)CCNS(=O)(=O)c2ccc3c(c2)CCC(=O)N3)CC1 (centres undefined) | 3.6% | -6.7 | 3.0% | 7.8% | -4.2 | 6.4%
CSCc1ccc(C(=O)N2CCC(CCC(=O)N(C)Cc3ccccc3)CC2)o1 | -15.2% | -4.9 | 1.1% | ? | -0.8 | -8.1%
Cc1ccc(C)c2nc3sc(C(=O)N4CCOCC4)c(N)c3cc12 | 1.5% | 57.8* | -0.2% | 16.1% | 26.8* | 0.1%
SMILES | Pf growth 48h | Shiga toxin inh | SARS PLpro yeast | Pf growth 96h | CHX counter | NS1 function inh
CCOC(=O)c1sc2ncnc(Nc3cccc(C(=O)O)c3)c2c1C | -17.3% | -3.3 | 28.6% | -6.8% | -0.7 | -1.7%
CCCNC(=O)N1[C@H]2CC[C@@H]1C(C(=O)OC)=C(c1ccc(F)cc1OCc1ccccc1)C2 | ? | / | -5.5% | ? | / | /
O=C1c2ccccc2C(Nc2ccc(F)c(Cl)c2)N1c1ccccn1 (centres undefined) | / | -14.3 | -1.1% | 4.65µM* | -10.5 | -10.7%
CC1CCCCC1NC(=O)CN1c2cccc3cccc(c23)S1(=O)=O (centres undefined) | ? | / | 1.6% | ? | / | /
O=C(O)C1CCN(Cc2cccnc2)CC1 | 11.7% | 9.5 | 1.8% | 17.6% | -0.5 | /
CC(=O)Nc1ccc(C(=O)COC(=O)c2ccco2)c(F)c1 | 7.1% | / | -2.9% | 10.8% | / | /
CCN(CC)S(=O)(=O)c1cc(C(=O)Nc2cccnc2Cl)ccc1Cl | -2.5% | -13.3 | 1.7% | 11.9% | 5.4 | -8.2%
CCOc1ccc(/C=N/Nc2nc(=O)[nH]nc2C)cc1OC | ? | 33.7* | -7.9% | ? | 32.5* | /
CCOc1cc(/C=N/Nc2nnc(C)n2N)ccc1O | ? | 50.3* | -6.7% | 0.0% | 25.4* | -2.2%
CC(C)c1ccc(CN2CCSCC2)cc1 | 20.8% | 6.4 | 0.0% | 0.0% | 1.0 | -9.1%
Cc1nnc(N/N=C\c2ccc(-c3ccccc3[N+](=O)[O-])o2)n1N | -8.4% | 15.0 | -1.0% | ? | 9.1 | -41.0%
